Measurements from PubChem BioAssay AID1159580 (chemical genetic matrix, 2015).
Hit rate of the full screen: of about 5,500 compounds, about 2,000 (36%) were called active. Inconclusive results (about 18%) are left out. No stated cut-off is given here; in the data, active means normalized growth mostly below about 0.91 (no sharp cut-off); inconclusive means no clear call, values can overlap the other calls; inactive means mostly above about 0.92. This is one part of the list.

Test: chemical genetic growth profiling, strain panel (AID 1159580);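 further: tested at 20 µM; growth read once vehicle control cultures reached saturation at 30 °C; 1 = growth at the plate median or of vehicle wells; lower values mean less growth of the strain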
Details: S. cerevisiae deletion strains, growth OD
[1] = locus YDL101C, strain DUN1, active compounds read low
[2] = locus YHR030C, strain SLT2, active compounds read low

Measured: normalized growth

Cc1c(Cc2ccc(F)cc2)c(=O)oc2cc(O)ccc12
active: [2] 0.83
inactive: locus YAR019C, strain CDC15, active compounds read low 0.973 | locus YBL105C, strain PKC1, active compounds read low 0.986 | locus YBR135W, strain CKS1, active compounds read low 0.98 | locus YBR136W, strain MEC1, active compounds read low 0.963 | locus YBR160W, strain CDC28, active compounds read low 0.981 | locus YDL017W, strain CDC7, active compounds read low 0.983 | locus YDL028C, strain MPS1, active compounds read low 0.976 | [1] 0.979 | locus YDL108W, strain KIN28, active compounds read low 0.978 | locus YDL132W, strain cdc53, active compounds read low 0.978 | locus YDL214C, strain PRR2, active compounds read low 0.967 | locus YDR052C, strain DBF4, active compounds read low 0.987 | locus YDR054C, strain cdc34, active compounds read low 0.975 | locus YDR226W, strain ADK1, active compounds read low 0.987 | locus YDR477W, strain SNF1, active compounds read low 0.971 | locus YER123W, strain YCK3, active compounds read low 0.99 | locus YER133W, strain GLC7, active compounds read low 0.977 | locus YFL009W, strain cdc4, active compounds read low 0.973 | locus YFL029C, strain CAK1, active compounds read low 0.97 | locus YFR003C, strain YPI1, active compounds read low 0.985 | locus YFR019W, strain FAB1, active compounds read low 0.988 | locus YFR028C, strain CDC14, active compounds read low 0.972 | locus YGR040W, strain KSS1, active compounds read low 0.954 | locus YGR052W, strain FMP48, active compounds read low 1.02 | locus YGR092W, strain DBF2, active compounds read low 0.944 | locus YHR079C, strain IRE1, active compounds read low 0.91 | locus YHR082C, strain KSP1, active compounds read low 0.968 | locus YHR205W, strain SCH9, active compounds read low 0.958 | locus YIL147C, strain SLN1, active compounds read low 0.983 | locus YJL095W, strain BCK1, active compounds read low 0.923 | locus YJL128C, strain PBS2, active compounds read low 0.956 | locus YJL157C, strain FAR1, active compounds read low 0.966 | locus YJR016C, strain ILV3, active compounds read low 0.982 | locus YJR066W, strain TOR1 (second series), active compounds read low 0.976 | locus YJR066W, strain TOR1, active compounds read low 0.957 | locus YKL048C, strain ELM1, active compounds read low 0.969 | locus YKL067W, strain YNK1, active compounds read low 0.979 | locus YKL101W, strain HSL1, active compounds read low 0.967 | locus YKL193C, strain SDS22, active compounds read low 0.976 | locus YKL203C, strain TOR2, active compounds read low 1.01 | locus YLR113W, strain HOG1, active compounds read low 0.903 | locus YLR133W, strain CKI1, active compounds read low 0.968 | locus YLR403W, strain SFP1, active compounds read low 0.969 | locus YML070W, strain DAK1, active compounds read low 0.999 | locus YMR001C, strain CDC5, active compounds read low 0.978 | locus YMR205C, strain PFK2 (second series), active compounds read low 0.974 | locus YMR277W, strain FCP1, active compounds read low 0.974 | locus YNL006W, strain LST8, active compounds read low 0.975 | locus YNL020C, strain ARK1, active compounds read low 0.96 | locus YNL161W, strain CBK1, active compounds read low 0.974 | locus YNL183C, strain NPR1, active compounds read low 0.939 | locus YNL207W, strain RIO2, active compounds read low 0.97 | locus YNL222W, strain SSU72, active compounds read low 0.976 | locus YNL307C, strain MCK1 (second series), active compounds read low 0.984 | locus YOL078W, strain AVO1, active compounds read low 0.973 | locus YOL136C, strain PFK27, active compounds read low 0.964 | locus YOR061W, strain CKA2, active compounds read low 0.957 | locus YOR119C, strain RIO1, active compounds read low 0.977 | locus YOR231W, strain MKK1, active compounds read low 0.926 | locus YOR329C, strain SCD5, active compounds read low 0.979 | locus YPL031C, strain PHO85, active compounds read low 0.947 | locus YPL153C, strain RAD53, active compounds read low 0.962 | locus YPL204W, strain HRR25, active compounds read low 0.98 | locus YPL209C, strain IPL1, active compounds read low 0.982 | locus YPL256C, strain CLN2, active compounds read low 0.899 | locus YPR025C, strain CCL1, active compounds read low 0.977 | locus YPR106W, strain ISR1, active compounds read low 0.984 | locus YPR111W, strain DBF20, active compounds read low 0.971 | strain NNK1, active compounds read low 0.984 | strain TSCII, active compounds read low 0.978

CCCc1cc(=O)c2ccc(O)cc2o1
inactive: locus YAL013W, strain DEP1, active compounds read low 0.975 | locus YBR229C, strain ROT2, active compounds read low 1 | locus YCL061C, strain MRC1, active compounds read low 0.976 | [1] 0.947 | locus YDL134C, strain PPH21, active compounds read low 0.996 | locus YDR150W, strain NUM1, active compounds read low 0.967 | locus YEL061C, strain CIN8, active compounds read low 1 | locus YGR078C, strain PAC10, active compounds read low 0.969 | [2] 0.919 | locus YHR087W, strain rtc3, active compounds read low 1.03 | locus YJR043C, strain POL32, active compounds read low 1 | locus YJR075W, strain HOC1, active compounds read low 1.01 | locus YLR039C, strain RIC1, active compounds read low 0.957 | locus YLR058C, strain SHM2 (second series), active compounds read low 0.986 | locus YLR085C, strain ARP6, active compounds read low 0.964 | locus YLR262C, strain YPT6, active compounds read low 1.01 | locus YML094W, strain GIM5, active compounds read low 1.02 | locus YMR219W, strain ESC1, active compounds read low 0.998 | locus YMR263W, strain SAP30, active compounds read low 0.995 | locus YNL128W, strain TEP1, active compounds read low 0.97 | locus YNL153C, strain GIM3, active compounds read low 0.993 | locus YNL298W, strain CLA4 (second series), active compounds read low 0.971 | locus YNL322C, strain KRE1, active compounds read low 0.966 | locus YNR030W, strain Alg12, active compounds read low 0.985 | locus YOL006C, strain TOP1, active compounds read low 0.933 | locus YPL055C, strain LGE1, active compounds read low 1.05 | locus YPL241C, strain CIN2, active compounds read low 0.988 | locus YPR135W, strain CTF4, active compounds read low 0.943
